The nature of the experiment: EMT-state selective cytotoxicity in co-culture – imaging, PC-3E GFP, TEM4-18 mCherry, primary screen (AID 1345086).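 Note: cells exposed to compound for 72 h before imaging.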 The following applies: PC-3E GFP / TEM4-18 mCherry co-culture, imaging cell counts; measured here: epithelial PC-3E GFP cell survival; at 1 µM.
Take `CC(=O)NCCc1ccc(O)c(-c2c(O)c(O)c3c(c2O)C(=O)c2c(cc(O)c(C(=O)O)c2C(=O)O)C3=O)c1`: the normalised cell number came to 0.95.
Under `CC(C)(O)CC[C@@H](O)[C@](C)(O)C1CC[C@@]2(O)C3=CC(=O)C4C[C@@H](O)[C@@H](O)C[C@]4(C)C3CC[C@]12C` (some centres undefined) stands 0.94; under `C[C@@H]1CCC2[C@](C)(CO)[C@@H](O)CC[C@]2(C)[C@@]12CC[C@@](CO)(CCO)O2` (some centres undefined), 1.01; under `COC1=C(O)C(=O)c2c(cc3oc(C(C)=O)c(O)c3c2O)C1=O`, 0.94.
Under `CC(CC(=O)N1C(=O)OC[C@@H]1Cc1ccccc1)N1C(=S)OC[C@H]1c1ccccc1` (some centres undefined) stands 1.17; under `O=C(NCC[C@H](O)C(=O)O)OCc1ccccc1`, 1.09; under `CC(=O)OCC1=C[C@]2(O)CC3=C(CC24O[C@@H]4C1=O)[C@@]1(C)CCCC(C)(C)[C@@H]1CC3` (some centres undefined), 0.93.
Then `CC1COc2c(N)c(F)cc3c(=O)c(C(=O)O)cn1c23` (centres undefined), with 1.07; and `CC(C)=CCCC(C)[C@@H]1CC[C@]2(C)C3=C(CC[C@@]12C)C1(C)CC[C@H](O)C(C)(C)C1CC3` (some centres undefined), with 1.09; and `O=C1NCC[C@H]1Oc1ccc(Oc2cnc3ccc(Cl)cc3n2)cc1`, with 1.18.
For the compound `COC(=O)c1cn(C2CC2)c2c(OC)c(F)c(F)cc2c1=O`, the normalised cell number is 1.11.
Then `COc1cccc(Oc2c(O)cc(C)cc2CC(=O)c2cc(C)cc(O)c2C(=O)c2c(O)cccc2O)c1C(=O)O`, with 1.09; and `NCC1O[C@@H](OC2C(N)C[C@@H](N)C(O)[C@H]2OC2OC(CO)C(OC3OC(CN)[C@@H](O)C(O)[C@H]3N)C2O)C(N)[C@@H](O)C1O` (some centres undefined), with 0.9.
Then `C[C@H](Cc1cc(O)cc(O)c1C(=O)O[C@H](C)CC(=O)O[C@H](C)Cc1cc(O)cc(O)c1C(=O)O[C@H](C)CC1Cc2cc(O)cc(O)c2C(=O)O1)OC(=O)C[C@@H](C)O` (some centres undefined), with 0.85; and `CCC(=O)O[C@]1(C(=O)SCF)[C@H](C)CC2C3CC(F)C4=CC(=O)C=C[C@]4(C)C3(F)[C@@H](O)C[C@@]21C` (some centres undefined), with 0.87; and `CCN1CC(CCN2CCOCC2)C(C(c2ccccc2)c2ccccc2)C1=O` (centres undefined), with 1.12.
Under `CC(C)CC1OC23SCC(c4ccccc4)N2C(=O)C1C(C)(C)S3` (centres undefined) stands 1.15; under `Cc1ccc(S[C@H]2OC(CO)C(O)[C@@H]3OC(=O)N[C@H]23)cc1` (some centres undefined), 1.01; under `C=C1[C@@H](C)C2[C@H](Cc3c[nH]c4ccccc34)NC(=O)[C@]23C(=O)/C=C/C(=O)[C@H](OC(C)=O)/C(C)=C/[C@@H](C)C/C=C/[C@H]3[C@@H]1O` (some centres undefined), 0.94.
`CO[C@H]1/C=C/C[C@@H](C)OC(=O)c2c(O)cc(O)cc2CC(=O)CCC1` registered a normalised cell number of 0.98.
`Nc1nc(=S)c2ncn(C3O[C@H](CO)[C@@H](O)[C@H]3O)c2[nH]1` (some centres undefined) returned a normalised cell number of 1.02.
For the compound `COC(=O)C[C@H]1C2(C)CC34OC5(C)O[C@]6(C7/C(=C(/O)C(C)C)C(=O)O[C@@H](c8ccoc8)[C@]7(C)C(OC(C)=O)[C@@H](OC(C)=O)[C@]6(O5)C13C)[C@H](OC(C)=O)[C@@]4(O)C2OC(=O)C(C)C` (some centres undefined), the normalised cell number turned out to be 1.08.
With `CC(=O)N[C@@H]1[C@@H](OC(C)C(=O)O)[C@H](O)[C@@H](CO)O[C@H]1O` (some centres undefined), the normalised cell number turned out to be 1.06.
With `C=C1OC(=O)c2c(OC)cc(OC)c(C)c2C1C` (centres undefined), the normalised cell number was 0.98.
Under `C=C(C)n1cc(C(=O)OC)c(=O)c2cc(F)c(F)c(OC)c21` stands 0.99; under `COC(=O)CC1C(C)(C)C(OC(C)=O)[C@@H]2[C@@H](OC(C)=O)[C@]34O[C@@]2(O)C1(C)C3CC[C@]1(C)C4=CC(=O)O[C@H]1c1ccoc1` (some centres undefined), 0.89; under `COc1cc(O)c2c(c1C)C(C(C)=O)COC2=O` (centres undefined), 0.32.
In turn, `COc1c(N2CC[C@@H](CN)C2)c(F)cc2c(=O)c(C(=O)O)cn(Cc3ccc(-c4ccccc4)cc3)c12` gave a normalised cell number of 0.86.
`O=C1C=CC2(Oc3cccc4cccc(c34)O2)[C@H]2[C@H]1[C@@H](O)C=C[C@H]2O` gave a normalised cell number of 1.06.
Under `CCO[C@H]1OC(C(=O)OC)C(OC(=O)CCC(=O)O)[C@H](OC(=O)c2ccccc2)[C@@H]1OC(=O)c1ccccc1` (some centres undefined) stands 1.18.
In turn, `CC(=O)O[C@@H]1CC2C(C)(C)[C@H](O)C[C@H](O)[C@]2(C)C2CC[C@@]3(C)[C@H](c4ccoc4)OC(=O)[C@H]4O[C@]43[C@@]21C` (some centres undefined) registered a normalised cell number of 1.01.
Then `CC1CC(O)C2C=CC(CC(=O)O1)O2` (centres undefined), with 0.7; and `COC(=O)C[C@H]1C(C)(C)C(=O)[C@@H]2CC3C4=CC(=O)O[C@@H](c5ccoc5)[C@]4(C)CCC3C1(C)C2=O` (some centres undefined), with 0.84.
Under `COc1cc(CC(=O)O)c(C(C)=O)c(O)c1OC` stands 1.18.

For the origin of these results see PubChem BioAssay.
